# Assay results as given in PubChem BioAssay AID1159580 (chemical genetic matrix, 2015).
# Hit rate of the full screen: of about 5,500 compounds, about 2,000 (36%) were called active. Roughly 18% stayed inconclusive and do not appear here. This is one part of the list. Values without a mark were called inactive. No stated cut-off is given here; in the data, active means normalized growth mostly below about 0.91 (no sharp cut-off); inconclusive means no clear call, values can overlap the other calls; inactive means mostly above about 0.92.
# Experiment: chemical genetic growth profiling, strain panel (AID 1159580);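 further: tested at 20 µM; growth read once vehicle control cultures reached saturation at 30 °C; 1 = growth at the plate median or of vehicle wells; lower values mean less growth of the strain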
# Details: S. cerevisiae deletion strains, growth OD
compound,measurement,setting,value
Cc1onc(-c2c(F)cccc2Cl)c1C(=O)ON=C1C2CC3CC(C2)CC1C3,normalized growth,"locus YAR019C, strain CDC15, hits give low values",1.06
same,normalized growth,"locus YBL105C, strain PKC1, hits give low values",1.11 [resistant] (active)
same,normalized growth,"locus YBR135W, strain CKS1, hits give low values",1.09 [resistant] (active)
same,normalized growth,"locus YBR136W, strain MEC1, hits give low values",1.08 [resistant] (active)
same,normalized growth,"locus YBR160W, strain CDC28, hits give low values",1.08 [resistant] (active)
same,normalized growth,"locus YDL017W, strain CDC7, hits give low values",1.08 [resistant] (active)
same,normalized growth,"locus YDL028C, strain MPS1, hits give low values",1.08 [resistant] (active)
same,normalized growth,"locus YDL101C, strain DUN1, hits give low values",0.97
same,normalized growth,"locus YDL108W, strain KIN28, hits give low values",1.09 [resistant] (active)
same,normalized growth,"locus YDL132W, strain cdc53, hits give low values",1.06
same,normalized growth,"locus YDL214C, strain PRR2, hits give low values",0.955
same,normalized growth,"locus YDR052C, strain DBF4, hits give low values",0.997
same,normalized growth,"locus YDR054C, strain cdc34, hits give low values",1.04
same,normalized growth,"locus YDR226W, strain ADK1, hits give low values",1.06 [resistant] (active)
same,normalized growth,"locus YDR477W, strain SNF1, hits give low values",0.965
same,normalized growth,"locus YER123W, strain YCK3, hits give low values",0.939
same,normalized growth,"locus YER133W, strain GLC7, hits give low values",0.979
same,normalized growth,"locus YFL009W, strain cdc4, hits give low values",1.06
same,normalized growth,"locus YFL029C, strain CAK1, hits give low values",1.07
same,normalized growth,"locus YFR003C, strain YPI1, hits give low values",1.09 [resistant] (active)
same,normalized growth,"locus YFR019W, strain FAB1, hits give low values",0.967
same,normalized growth,"locus YFR028C, strain CDC14, hits give low values",1.02
same,normalized growth,"locus YGR040W, strain KSS1, hits give low values",0.953
same,normalized growth,"locus YGR052W, strain FMP48, hits give low values",0.974
same,normalized growth,"locus YGR092W, strain DBF2, hits give low values",0.982
same,normalized growth,"locus YHR030C, strain SLT2, hits give low values",0.895
same,normalized growth,"locus YHR079C, strain IRE1, hits give low values",0.967
same,normalized growth,"locus YHR082C, strain KSP1, hits give low values",0.981
same,normalized growth,"locus YHR205W, strain SCH9, hits give low values",0.85
same,normalized growth,"locus YIL147C, strain SLN1, hits give low values",1.1 [resistant] (active)
same,normalized growth,"locus YJL095W, strain BCK1, hits give low values",0.968
same,normalized growth,"locus YJL128C, strain PBS2, hits give low values",1.01
same,normalized growth,"locus YJL157C, strain FAR1, hits give low values",0.95
same,normalized growth,"locus YJR016C, strain ILV3, hits give low values",1.04
same,normalized growth,"locus YJR066W, strain TOR1 (second series), hits give low values",0.924
same,normalized growth,"locus YJR066W, strain TOR1, hits give low values",0.98
same,normalized growth,"locus YKL048C, strain ELM1, hits give low values",0.968
same,normalized growth,"locus YKL067W, strain YNK1, hits give low values",0.974
same,normalized growth,"locus YKL101W, strain HSL1, hits give low values",0.94
same,normalized growth,"locus YKL193C, strain SDS22, hits give low values",1.08 [resistant] (active)
same,normalized growth,"locus YKL203C, strain TOR2, hits give low values",0.969
same,normalized growth,"locus YLR113W, strain HOG1, hits give low values",0.816 (active)
same,normalized growth,"locus YLR133W, strain CKI1, hits give low values",0.951
same,normalized growth,"locus YLR403W, strain SFP1, hits give low values",0.894
same,normalized growth,"locus YML070W, strain DAK1, hits give low values",0.934
same,normalized growth,"locus YMR001C, strain CDC5, hits give low values",1.07 [resistant] (active)
same,normalized growth,"locus YMR205C, strain PFK2 (second series), hits give low values",0.971
same,normalized growth,"locus YMR277W, strain FCP1, hits give low values",1.06
same,normalized growth,"locus YNL006W, strain LST8, hits give low values",1.1 [resistant] (active)
same,normalized growth,"locus YNL020C, strain ARK1, hits give low values",0.955
same,normalized growth,"locus YNL161W, strain CBK1, hits give low values",1.08 [resistant] (active)
same,normalized growth,"locus YNL183C, strain NPR1, hits give low values",0.917
same,normalized growth,"locus YNL207W, strain RIO2, hits give low values",1.03
same,normalized growth,"locus YNL222W, strain SSU72, hits give low values",1.1 [resistant] (active)
same,normalized growth,"locus YNL307C, strain MCK1 (second series), hits give low values",0.953
same,normalized growth,"locus YOL078W, strain AVO1, hits give low values",1.05
same,normalized growth,"locus YOL136C, strain PFK27, hits give low values",0.933
same,normalized growth,"locus YOR061W, strain CKA2, hits give low values",0.965
same,normalized growth,"locus YOR119C, strain RIO1, hits give low values",0.976
same,normalized growth,"locus YOR231W, strain MKK1, hits give low values",0.9
same,normalized growth,"locus YOR329C, strain SCD5, hits give low values",1.1 [resistant] (active)
same,normalized growth,"locus YPL031C, strain PHO85, hits give low values",0.975
same,normalized growth,"locus YPL153C, strain RAD53, hits give low values",0.959
same,normalized growth,"locus YPL204W, strain HRR25, hits give low values",0.931
same,normalized growth,"locus YPL209C, strain IPL1, hits give low values",1.09 [resistant] (active)
same,normalized growth,"locus YPL256C, strain CLN2, hits give low values",0.866
same,normalized growth,"locus YPR025C, strain CCL1, hits give low values",1.1 [resistant] (active)
same,normalized growth,"locus YPR106W, strain ISR1, hits give low values",1.04
same,normalized growth,"locus YPR111W, strain DBF20, hits give low values",1.06
same,normalized growth,"strain NNK1, hits give low values",1.03
same,normalized growth,"strain TSCII, hits give low values",1.04
